This is a sample that favours compounds with a hit; in the whole collection about 3.4% have one here.
MITF primary = human MITF inhibition, primary screen; inhibition, % at 2.6 µM; AID 1259374; AlphaScreen MITF homodimerization, bead proximity signal; 650,000 compounds, 0.91% hits; O75030; in the data active means inhibition above about 50%;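 further: 0% = vehicle wells with protein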
TEAD-YAP block = TEAD-YAP interaction inhibition. HEK-TIYL cells, TEAD-Gal4/YAP UAS-luciferase luminescence. inhibition, % at 9.12 µM. 640,000 compounds, 1.4% hits; in the data active means inhibition above about 32%;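 further: 0% = median of test compound wells and 100% = reference inhibitor wells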
FBW7 act = activators of human E3 ligase FBW7. AlphaScreen FBW7–phospho-cyclin E peptide binding, activator screen. normalized activity (activation), % at 26.1 µM. 650,000 compounds, 0.13% hits; in the data active means normalized activity above about 1.9%;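 further: purified mutant Fbw7 with reduced substrate affinity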
GPR151 ag = human GPR151 activation | Q8TDV0 | PathHunter beta-arrestin GPR151 cells, luminescence | activation, % at 11.2 µM | 650,000 compounds, 1% hits; in the data active means activation above about 4.9%;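 further: 0% = median of compound wells and 100% = cells with positive control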
Target sequence (Q8TDV0 whole entry, looked up): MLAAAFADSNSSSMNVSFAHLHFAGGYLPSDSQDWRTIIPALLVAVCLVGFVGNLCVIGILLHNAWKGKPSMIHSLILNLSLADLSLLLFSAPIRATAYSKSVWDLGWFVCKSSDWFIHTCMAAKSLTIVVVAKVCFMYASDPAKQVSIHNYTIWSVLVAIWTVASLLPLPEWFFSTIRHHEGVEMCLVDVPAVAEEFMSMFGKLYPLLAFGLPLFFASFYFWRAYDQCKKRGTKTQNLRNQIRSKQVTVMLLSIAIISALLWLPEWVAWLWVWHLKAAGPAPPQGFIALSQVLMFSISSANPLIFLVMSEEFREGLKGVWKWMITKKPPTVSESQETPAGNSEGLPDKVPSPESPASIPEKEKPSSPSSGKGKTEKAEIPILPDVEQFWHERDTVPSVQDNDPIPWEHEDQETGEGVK
* marks the source's active call; other numbers are inactive results; x = not tested or not shown.

SMILES	MITF primary	TEAD-YAP block	FBW7 act	GPR151 ag
CCC(Nc1ccc(Br)cc1)C(=O)N/N=C/c1ccc(O)cc1O (configuration not stated)	18	76*	0	0
Nc1c(C(=O)c2ccc(F)cc2)sc2nc(-c3ccccc3)cc(-c3ccco3)c12	63*	7	0	2
Cc1cc(C)nc(N/N=C/c2cc([N+](=O)[O-])ccc2O)n1	44	19	-1	0
COc1ccc(-c2cc3c(nn2)Nc2ccccc2S3)cc1	8	86*	1	-4
O=C(NCCOc1ccccc1)c1ccc2nc(N3CCOCC3)sc2c1	7	11	0	5.8*
Oc1ccccc1/C=N\Nc1ncc(F)c(N2CCOCC2)n1	88*	-27	-1	0
Nc1ccc(OCc2ccc(COc3ccc(N)cc3)cc2)cc1	-116	21	17*	1
Cc1c(C(=O)NC(C)C)sc2ncn(CC(=O)N3CCCCC3C)c(=O)c12 (configuration not stated)	7	0	0	0
C/C(Cl)=C/Cn1c(NCCc2ccccc2)nc2c1c(=O)n(C)c(=O)n2C	-1	6	0	0
CCOC(=O)c1ccc(N2NC(=O)/C(=C/c3ccc([N+](=O)[O-])o3)C2=O)cc1	66*	16	0	0
CCN(CC)c1nc(N)nc(NCCCN2CCCC2=O)n1	39	-3	0	3
Cc1ncn(-c2ccc(Nc3ncc(Br)c(-c4cnn(C)c4)n3)cc2)n1	12	69*	0	-2
O=C(CC(Sc1cccc2cccnc12)c1ccc(OC(F)F)cc1)c1ccco1 (configuration not stated)	-14	51*	-2	-2
COc1ccc(-c2nc(NCCO)c3ncn(-c4ccccc4)c3n2)cc1	4	61*	0	1
CCc1c(C)sc(NC(=O)NC2CCCCC2)c1C(N)=O	22	-2	0	-1
Cc1ccc2nc(NC(=O)C3=COCCO3)sc2c1	9	66*	0	-11
Cc1cc(C(=O)COC(=O)c2ccccc2O)c(C)n1Cc1cccs1	-4	89*	0	0
Cc1cnc(Nc2ccncn2)nc1NCc1cccc(C(F)(F)F)c1	-6	29	0	0
O=C(Nc1nc2ccccc2s1)c1ccccc1	0	32*	0	-8
COc1cc(Sc2ccccc2[N+](=O)[O-])ccc1N	1	46*	0	-1
CCC(CO)Nc1ccc2ncc(-c3ccc(C(=O)O)cc3)n2n1 (configuration not stated)	17	7	0	-2
CCc1ccccc1NC(=O)c1cccc(C)c1	-2	2	0	1
COC(=O)c1ccc2c(=O)n(CCc3ccc(OC)c(OC)c3)c(SCC(=O)NCCc3ccc(OC)c(OC)c3)nc2c1	8	1	0	-1
Nc1cccc(-c2nc3cc(N)ccc3o2)c1	-1	-34	0	-4
Cc1nn(C)c(C)c1-c1cc(Nc2ccc(Oc3ccccc3)cc2)nc(N)n1	40	54*	0	-1
SMILES	MITF primary	TEAD-YAP block	FBW7 act	GPR151 ag
N#Cc1c(N)nc(SCC(=O)NCc2ccccc2)c(C#N)c1-c1ccccc1Cl	10	58*	0	1
CSc1ccc(NC(=O)NCCN2CCN(c3cccc(Cl)c3)CC2)cc1	-13	3	4.4*	0
COc1ccc(-c2csc(CN3CCN(C(=O)c4ccc(F)c(F)c4)CC3)n2)cc1	2	50*	0	0
O=[N+]([O-])c1ccc(OCCCCn2cncn2)cc1	41	6	-1	-1
Cc1ccc(S(=O)(=O)Nc2ccccc2C(=O)Nc2ccc(-c3nc4ccccc4o3)cc2)cc1	19	39*	2	1
Cn1nnnc1Sc1ccc([N+](=O)[O-])c2cnccc12	-9	35*	0	0
CCOC(=O)CSc1nnnn1-c1ccccc1F	6	-1	1	-2
c1c2c(cc3sc(N4CCCC4)nc13)OCCO2	-1	72*	0	-8
CCCOCCOC(=O)c1[nH]c2c(c1C)C(=O)CC(c1cccs1)C2 (configuration not stated)	17	56*	0	0
COc1ccc(/C=N\NC(=O)c2n[nH]c3c2CCCC3)c(OC)c1OC	-3	61*	1	1
Cc1cc(NCc2cccc(C(F)(F)F)c2)nc(-c2csc3ccccc23)n1	14	-6	0	0
Cc1cc(N2CCN(c3ncccn3)CC2)nc2ccc(NC(=O)c3cccnc3Cl)cc12	19	9	0	2
CN(Cc1ccccc1)c1ccnc2c(-c3cccnc3)cnn12	-29	-46	0	1
COc1ccc2nc(Cl)c(C3CC(c4ccc(Cl)cc4)=NN3C(=O)CCCC(=O)O)cc2c1 (configuration not stated)	7	-3	0	0
O=C(COC(=O)c1cc2ccccc2oc1=O)Nc1nccs1	9	0	0	-1
CCN1C(=O)NC(c2ccc([N+](=O)[O-])cc2)C(C(=O)OCCOc2ccccc2)=C1C (configuration not stated)	9	1	0	0
COc1ccc(-n2c(=S)[nH]c3cc(C(=O)Nc4ccc(F)cc4)ccc3c2=O)c(OC)c1	3	71*	0	2
COc1ccc(-c2nc(CSc3nc4c(c(=O)[nH]3)CN(Cc3ccccc3)CC4)c(C)o2)cc1	5	-10	0	-1
COc1cccc(-c2ccc(=O)n(CC(=O)Nc3ccc(C(=O)N4CCCC4)cc3)n2)c1	0	-10	0	1
CCOCCOc1cccc(C(=O)Nc2cccc(C(C)=O)c2)c1	6	1	0	1
CC1=C(C(=O)Nc2cc(C)ccn2)C(c2cccc([N+](=O)[O-])c2)C2=C(CCCC2=O)N1 (configuration not stated)	2	-13	0	-2
CCCOC(=O)C1=C(C)NC2=C(C(=O)CC(c3ccc(OC)c(OC)c3)C2)C1c1cccc(Br)c1 (configuration not stated)	-3	38*	0	0
Cc1[nH]nc2c1C(c1cccn1C)C(C#N)=C(N)O2 (configuration not stated)	10	6	0	-1
Cc1c(C(=O)OC(C)C)[nH]c2c1C(=O)CC(c1ccccc1)C2 (configuration not stated)	1	51*	0	0
CCCOc1ccc(C2C(C(=O)OC)=CN(CCOC)C=C2C(=O)OC)cc1	-11	-8	2.1*	3
SMILES	MITF primary	TEAD-YAP block	FBW7 act	GPR151 ag
COc1cccc(/C=N/NC(=O)c2cc3ccccc3cc2O)c1O	24	53*	0	-6
Cc1[nH]nc2c1C(c1cc(Br)c(C)s1)C(C#N)=C(N)O2 (configuration not stated)	8	33*	0	-2
O=C1CSc2ccc(C(=O)NC3CCCc4ccccc43)cc2N1 (configuration not stated)	2	58*	0	-1
CC(=O)Nc1ccc(Nc2nc(Nc3ccc(N4CCOCC4)cc3)nc3c2ncn3C(C)C)cc1	4	22	0	3
O=C(O)CN(Cc1ccco1)S(=O)(=O)c1ccc(Cl)c(Cl)c1	-7	-7	0	-3
CCOc1ccc(C2c3[nH]c4ccccc4c3CCN2C(=O)Cc2nonc2C)cc1 (configuration not stated)	6	-8	0	-1
Cc1cc(C(=O)N2CCC3(CC2)OCc2cc(-c4ccco4)ccc2O3)c(C)o1	14	3	0	1

High-throughput results: PubChem, The Scripps Research Institute Molecular Screening Center
